Laboratory results: PubChem BioAssay (EPA / NIEHS)
Several values for one entry are separate records, joined by “and”; a condition that tells them apart may be missing. Equal entries are not always repeated. Activity calls are given as the source filed them. The calls were made as follows: active = hit-call score of the fitted dose curve at least 0.9, where 1 is the maximum; inconclusive = response in the unintended direction; inactive = score below 0.9.

What follows are molecules tested against rat CYP2A2, Cyp2a2 (gene 24895) (UniProt P15149) (assay: NVS_ADME_rCYP2A2: NovaScreen (NVS) CYP450-related Enzyme Activity (ADME) Assay for rat CYP2A2 (AID 2283116)).
Description: NVS_ADME_rCYP2A2 is a biochemical, single-readout assay that uses extracted gene-proteins in a cell-free assay. Measurements were taken 0.2 hour after chemical dosing in a 96-well plate.NVS_ADME_rCYP2A2 is one of one assay component(s) measured or calculated from the NVS_ADME_rCYP2A2 assay. It is designed to make measurements of enzyme activity, a form of enzyme reporter, as detected with fluorescence intensity signals by Fluorescence technology.Data from the assay component NVS_ADME_rCYP2A2 was analyzed into 1 assay endpoint. This assay endpoint, NVS_ADME_rCYP2A2, was analyzed in the positive analysis fitting direction relative to Acetonitrile as the negative control and baseline of activity. Using a type of enzyme reporter, loss-of-signal activity can be used to understand changes in the enzymatic activity as they relate to the gene Cyp2a2. Furthermore, this assay endpoint can be referred to as a primary readout, because this assay has produced multiple assay endpoints where this one serves a enzymatic activity function. To generalize the intended target to other relatable targets, this assay endpoint is annotated to the cyp intended target family, where the subfamily is xenobiotic metabolism.
Binding assays used specific radioligands (tritiated, iodinated) with non-radioactive competitive displacement ligands in agonist or antagonist protocols (as indicated) and various reference compounds and inhibitors to titrate specific binding to receptors and transporters. Most enzyme assays (CYPs, kinases, phosphatases, proteases, HDACs) used recombinant protein and specific substrates (fluorescence mostly, some colorimetric and radioactive) and inhibitors, followed by a biochemical separation of substrate and product. All assays for the biochemical HTS were initially run in duplicate at a single concentration (10 uM for CYP450 assays and 25 uM for all others). Assay-chemical combinations meeting a pre-defined threshold (e.g., 30% inhibition and other criteria defined below) were then run in singleton concentration-response format with maximum concentration of 20 uM for CYPs and 50 uM for all others. Each assay was run with positive and negative controls, and concurrent controls on every plate. The follow-up (secondary) screen tested active chemical-pairs in concentration series, as well as a few additional assays not tested in the primary screen, some selected negative inactives, and several cases re-run in the concentration series for confirmatory purposes.

Chain of rat CYP2A2, Cyp2a2 (gene 24895) (P15149 whole entry, looked up): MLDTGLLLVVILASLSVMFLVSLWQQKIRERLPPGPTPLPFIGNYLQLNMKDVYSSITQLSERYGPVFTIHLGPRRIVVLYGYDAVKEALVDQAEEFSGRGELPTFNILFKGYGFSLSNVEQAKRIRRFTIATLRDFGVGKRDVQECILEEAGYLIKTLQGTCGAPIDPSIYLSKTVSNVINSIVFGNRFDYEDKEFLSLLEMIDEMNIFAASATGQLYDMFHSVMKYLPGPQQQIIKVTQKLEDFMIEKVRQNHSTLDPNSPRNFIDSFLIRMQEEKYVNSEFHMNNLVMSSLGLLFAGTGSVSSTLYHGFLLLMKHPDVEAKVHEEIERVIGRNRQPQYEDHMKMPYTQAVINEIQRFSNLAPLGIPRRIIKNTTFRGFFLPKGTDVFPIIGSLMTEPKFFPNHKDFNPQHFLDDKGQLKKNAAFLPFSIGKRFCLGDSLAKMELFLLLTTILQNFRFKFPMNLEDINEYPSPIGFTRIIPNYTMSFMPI

SMILES	AC50	outcome
CCCCC(O)(Cn1cncn1)c1ccc(Cl)cc1Cl (stereo unspecified)	0.0126 µM (active)	–
CC1(C)CCC(=Cc2ccc(Cl)cc2)C1(O)Cn1cncn1 (stereo unspecified)	0.299 µM (active)	–
Cc1c(COC(=O)[C@@H]2[C@H](/C=C(\Cl)C(F)(F)F)C2(C)C)cccc1-c1ccccc1	–	inactive
CCN(CC)C(=O)C(C)Oc1cccc2ccccc12 (stereo unspecified)	5.89 µM (active)	–
CCOc1cc(C(C)(C)C)ccc1C1COC(c2c(F)cccc2F)=N1 (stereo unspecified)	1.15 µM (active)	–
CCCCC(C#N)(Cn1cncn1)c1ccc(Cl)cc1 (stereo unspecified)	0.238 µM (active)	–
CC(C)C1(C)N=C(c2ncccc2C(=O)O)NC1=O (stereo unspecified)	6.92 µM (active)	–
CC(C)(C)C(=O)C(Oc1ccc(Cl)cc1)n1cncn1 (stereo unspecified)	32 nM (active) and 40.6 nM (active)	–
CCCN(CC)CC1COC2(CCC(C(C)(C)C)CC2)O1 (stereo unspecified)	–	inactive
CCNP(=S)(OC)O/C(C)=C/C(=O)OC(C)C (stereo unspecified)	6.86 µM (active)	–
COP(=S)(OC)SCn1nnc2ccccc2c1=O	5.47 µM (active)	–
